# According to PubChem BioAssay (EPA / NIEHS):
# Calls of active or inactive are those of the source. Rule for the calls: active = hit-call score of the fitted dose curve at least 0.9, where 1 is the maximum; inactive = score below 0.9.
# Assays:
# [1] = read-out: growth arrest and DNA damage 45 (GADD45A), GADD45A (gene 1647); assay: LTEA_HepaRG_GADD45A: Life Technologies and Expression Analysis (LTEA) Assay for growth arrest and DNA damage 45 (GADD45A) using HepaRG (AID 2283458); settings: mRNA level, 48 h; actives raise or lower the signal
# Method in brief: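 GADD45A expression was measured by TaqMan qRT-PCR against three housekeeping genes (ACTB, GAPDH, POLR2A) after 48 h treatment of HepaRG cells. Eight-point half-log series up to 100 uM in 0.5% DMSO, run in duplicate.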
# [2] = read-out: Forkhead box O3 (FOXO3), FOXO3 (gene 2309); assay: LTEA_HepaRG_FOXO3: Life Technologies and Expression Analysis (LTEA) Assay for Forkhead box O3 (FOXO3) using HepaRG (AID 2283459); settings: mRNA level, 48 h; actives raise or lower the signal
# Method in brief: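 FOXO3 transcript measured by qRT-PCR (normalized to ACTB, GAPDH, POLR2A) after 48 h exposure of HepaRG cells in serum-free induction medium. Duplicates, eight half-log concentrations up to 100 uM, 0.5% DMSO; gain or loss fitted against DMSO.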
# [3] = read-out: ABC Transporter (ABCB1), ABCB1 (gene 5243); assay: LTEA_HepaRG_ABCB1: Life Technologies and Expression Analysis (LTEA) Assay for ABC Transporter (ABCB1) using HepaRG (AID 2283460); settings: mRNA level, 48 h; actives raise or lower the signal
# Method in brief: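 ABCB1 transcript level measured by TaqMan qRT-PCR against three housekeeping genes after 48 h chemical exposure of differentiated HepaRG cells. Top concentration 100 uM, half-log steps, eight points, 0.5% DMSO vehicle; bidirectional fit relative to DMSO.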
# [4] = read-out: growth arrest and DNA damage 45 (GADD45B), GADD45B (gene 4616); assay: LTEA_HepaRG_GADD45B: Life Technologies and Expression Analysis (LTEA) Assay for growth arrest and DNA damage 45 (GADD45B) using HepaRG (AID 2283461); settings: mRNA level, 48 h; actives raise or lower the signal
# Method in brief: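 Human HepaRG monolayers receive chemicals for 48 h at eight half-log concentrations, highest 100 uM, in 0.5% DMSO. Expression is measured by TaqMan qRT-PCR and normalized to ACTB, GAPDH and POLR2A.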
# [5] = read-out: ABC Transporter (ABCC3), ABCC3 (gene 8714); assay: LTEA_HepaRG_ABCC3: Life Technologies and Expression Analysis (LTEA) Assay for ABC Transporter (ABCC3) using HepaRG (AID 2283462); settings: mRNA level, 48 h; actives raise or lower the signal
# Method in brief: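 Transcriptional change of ABCC3 in HepaRG after 48 h treatment, determined by qRT-PCR normalized to endogenous controls. Concentrations spanned eight half-log steps to 100 uM in 0.5% DMSO.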
# [6] = read-out: ABC Transporter (ABCB11), ABCB11 (gene 8647); assay: LTEA_HepaRG_ABCB11: Life Technologies and Expression Analysis (LTEA) Assay for ABC Transporter (ABCB11) using HepaRG (AID 2283463); settings: mRNA level, 48 h; actives raise or lower the signal
# Method in brief: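 ABCB11 transcript levels quantified by TaqMan qRT-PCR against three housekeeping genes after 48 h chemical exposure of HepaRG cultures. Concentrations up to 100 uM in half-log steps, 0.5% DMSO vehicle; both induction and suppression scored.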
# [7] = read-out: Broad substrate specificity ATP-binding cassette transporter ABCG2 (Homo sapiens) (UniProt Q9UNQ0); assay: LTEA_HepaRG_ABCG2: Life Technologies and Expression Analysis (LTEA) Assay for ABC Transporter (ABCG2) using HepaRG (AID 2283465); settings: mRNA level, 48 h; actives raise or lower the signal
# Method in brief: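 ABCG2 transcript was quantified by TaqMan qRT-PCR against three housekeeping genes in HepaRG cells. Cells were treated in duplicate for 48 h across an 8-point half-log series up to 100 uM, with 0.5% DMSO vehicle. Gain or loss versus DMSO was fit.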
# [8] = read-out: Alkaline Phosphatase, Placental (ALPP) gene, ALPP (gene 250); assay: LTEA_HepaRG_ALPP: Life Technologies and Expression Analysis (LTEA) Assay for Alkaline Phosphatase, Placental (ALPP) gene using HepaRG (AID 2283468); settings: mRNA level, 48 h; actives raise or lower the signal;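 for AC50: differentiated human HepaRG liver cells in serum-free induction medium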
# Method in brief: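 Using human liver HepaRG cells, chemicals are tested in duplicate over 48 h at half-log concentrations topping at 100 uM; phenobarbital 1 mM serves as induction control. ALPP mRNA change by qRT-PCR, bidirectional fit against vehicle.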
# [9] = read-out: Bcl-2 (BAD) gene, BAD (gene 572); assay: LTEA_HepaRG_BAD: Life Technologies and Expression Analysis (LTEA) Assay for Bcl-2 (BAD) gene using HepaRG (AID 2283469); settings: mRNA level, 48 h; actives raise or lower the signal
# Method in brief: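 Read-out: qRT-PCR of BAD mRNA, normalized to three housekeeping genes. Human HepaRG cultures got 48 h chemical exposure in 0.5% DMSO, duplicate eight-point half-log series topping at 100 uM. Gain or loss of signal fitted versus DMSO vehicle.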
# [10] = read-out: Bcl-2 (BAX) gene, BAX (gene 581); assay: LTEA_HepaRG_BAX: Life Technologies and Expression Analysis (LTEA) Assay for Bcl-2 (BAX) gene using HepaRG (AID 2283470); settings: mRNA level, 48 h; actives raise or lower the signal
# Method in brief: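 Gene expression measured by Fluidigm qRT-PCR with three housekeeping genes for normalisation. HepaRG cells, plated 48 h beforehand, treated 48 h at up to 100 uM (8-point, half-log) in 0.5% DMSO. Bidirectional fitting versus DMSO.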
# [11] = read-out: adenosine kinase (ADK) gene, ADK (gene 132); assay: LTEA_HepaRG_ADK: Life Technologies and Expression Analysis (LTEA) Assay for adenosine kinase (ADK) gene using HepaRG (AID 2283471); settings: mRNA level, 48 h; actives raise or lower the signal
# Method in brief: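 ADK expression quantified by qRT-PCR, normalised to three housekeeping genes, after 48 h exposure of HepaRG cells to eight concentrations (top 100 uM, half-log steps, duplicate, 0.5% DMSO). Up- or down-regulation fitted relative to vehicle.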
# [12] = read-out: Alpha-fetoprotein (AFP) gene, AFP (gene 174); assay: LTEA_HepaRG_AFP: Life Technologies and Expression Analysis (LTEA) Assay for Alpha-fetoprotein (AFP) gene using HepaRG (AID 2283472); settings: mRNA level, 48 h; actives raise or lower the signal
# Method in brief: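 AFP transcript measured by TaqMan qRT-PCR with three housekeeping genes for normalization, after 48 h chemical treatment of HepaRG cells (top 100 uM, half-log steps, 0.5% DMSO). Gain or loss fitted against vehicle.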
# BCL2L11 (gene 10018) = assay: LTEA_HepaRG_BCL2L11: Life Technologies and Expression Analysis (LTEA) Assay for Bcl-2 (BCL2L11) gene using HepaRG (AID 2283473); settings: mRNA level, 48 h; actives raise or lower the signal
# Method in brief: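 Human hepatic HepaRG cultures are treated 48 h with test chemicals (maximum 100 uM, 0.5% DMSO vehicle). Expression of BCL2L11 is measured by qRT-PCR against ACTB, GAPDH and POLR2A, with activity in either direction scored relative to vehicle.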
# [13] = read-out: Apolipoprotein A-V (APOA5) gene, APOA5 (gene 116519); assay: LTEA_HepaRG_APOA5: Life Technologies and Expression Analysis (LTEA) Assay for Apolipoprotein A-V (APOA5) gene using HepaRG (AID 2283474); settings: mRNA level, 48 h; actives raise or lower the signal
# Method in brief: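 Concentration-response of APOA5 expression in HepaRG: eight half-log doses to 100 uM, 48 h, qRT-PCR normalized to ACTB/GAPDH/POLR2A, bidirectional fitting with 0.5% DMSO as baseline.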
# [14] = read-out: Apoptosis regulator Bcl-2 (Homo sapiens) (UniProt P10415); assay: LTEA_HepaRG_BCL2: Life Technologies and Expression Analysis (LTEA) Assay for Bcl-2 gene using HepaRG (AID 2283475); settings: mRNA level, 48 h; actives raise or lower the signal
# Method in brief: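 qRT-PCR of BCL2 transcript, normalized to three housekeeping genes (ACTB, GAPDH, POLR2A), after 48 h chemical exposure of HepaRG cells; concentrations top 100 uM with half-log dilutions, 0.5% DMSO vehicle, duplicates; changes up or down fitted relative to vehicle.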
# [15] = read-out: Bcl-2 (BID) gene, BID (gene 637); assay: LTEA_HepaRG_BID: Life Technologies and Expression Analysis (LTEA) Assay for Bcl-2 (BID) gene using HepaRG (AID 2283476); settings: mRNA level, 48 h; actives raise or lower the signal
# Method in brief: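 Duplicate 48 h treatments of HepaRG cells in serum-free induction medium spanned 100 uM downward in half-log steps, 0.5% DMSO. Transcript change quantified by qRT-PCR against three housekeeping genes, fitted up or down versus DMSO.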
# [16] = read-out: ATP-citrate lyase (ACLY), ACLY (gene 47); assay: LTEA_HepaRG_ACLY: Life Technologies and Expression Analysis (LTEA) Assay for ATP-citrate lyase (ACLY) using HepaRG (AID 2283466); settings: mRNA level, 48 h; actives raise or lower the signal
# Method in brief: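 ACLY mRNA quantified by qRT-PCR on Fluidigm arrays against three housekeeping genes, after 48 h chemical treatment of HepaRG cells (top concentration 100 uM, half-log steps, 0.5% DMSO vehicle). Up- or down-regulation fitted relative to DMSO.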
# [17] = read-out: Peroxisomal acyl-coenzyme A oxidase 1 (ACOX1) gene, ACOX1 (gene 51); assay: LTEA_HepaRG_ACOX1: Life Technologies and Expression Analysis (LTEA) Assay for Peroxisomal acyl-coenzyme A oxidase 1 (ACOX1) gene using HepaRG (AID 2283467); settings: mRNA level, 48 h; actives raise or lower the signal
# Method in brief: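 ACOX1 transcript levels were quantified by TaqMan qRT-PCR against three housekeeping genes after 48 h chemical exposure of differentiated human HepaRG cells. Exposure used eight half-log steps topping at 100 uM, 0.5% DMSO vehicle, in duplicate. Bidirectional curve fits were made relative to DMSO.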
# [18] = read-out: ABC Transporter (ABCC2), ABCC2 (gene 1244); assay: LTEA_HepaRG_ABCC2: Life Technologies and Expression Analysis (LTEA) Assay for ABC Transporter (ABCC2) using HepaRG (AID 2283464); settings: mRNA level, 48 h; actives raise or lower the signal
# Method in brief: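 After plating and 48 h culture, HepaRG medium is replaced with serum-free induction medium and chemicals are added (8 concentrations, max 100 uM, 0.5% DMSO) for 48 h. Total RNA then undergoes qRT-PCR for ABCC2 with housekeeping normalization.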
# [19] = CEETOX_H295R_TESTO: CeeTox H295R High-throughput Steroidogenesis Assay for Testosterone (TESTO) (AID 2283457); settings: actives raise or lower the signal
# Method in brief: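 Steroidogenesis in H295R cells following OECD 456 with minor changes; 48 h exposure. Medium testosterone by HPLC-MS/MS, DMSO as baseline, with MTT viability run in parallel.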
# Sequence of Apoptosis regulator Bcl-2 (Homo sapiens) (P10415 whole entry, looked up): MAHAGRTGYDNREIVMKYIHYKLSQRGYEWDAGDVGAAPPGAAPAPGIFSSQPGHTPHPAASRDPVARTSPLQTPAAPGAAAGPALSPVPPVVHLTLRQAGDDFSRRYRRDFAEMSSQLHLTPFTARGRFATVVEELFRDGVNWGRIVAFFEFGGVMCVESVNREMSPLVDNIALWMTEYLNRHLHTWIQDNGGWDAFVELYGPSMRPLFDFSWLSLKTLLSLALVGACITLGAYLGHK
# Sequence of Broad substrate specificity ATP-binding cassette transporter ABCG2 (Homo sapiens) (Q9UNQ0 whole entry, looked up): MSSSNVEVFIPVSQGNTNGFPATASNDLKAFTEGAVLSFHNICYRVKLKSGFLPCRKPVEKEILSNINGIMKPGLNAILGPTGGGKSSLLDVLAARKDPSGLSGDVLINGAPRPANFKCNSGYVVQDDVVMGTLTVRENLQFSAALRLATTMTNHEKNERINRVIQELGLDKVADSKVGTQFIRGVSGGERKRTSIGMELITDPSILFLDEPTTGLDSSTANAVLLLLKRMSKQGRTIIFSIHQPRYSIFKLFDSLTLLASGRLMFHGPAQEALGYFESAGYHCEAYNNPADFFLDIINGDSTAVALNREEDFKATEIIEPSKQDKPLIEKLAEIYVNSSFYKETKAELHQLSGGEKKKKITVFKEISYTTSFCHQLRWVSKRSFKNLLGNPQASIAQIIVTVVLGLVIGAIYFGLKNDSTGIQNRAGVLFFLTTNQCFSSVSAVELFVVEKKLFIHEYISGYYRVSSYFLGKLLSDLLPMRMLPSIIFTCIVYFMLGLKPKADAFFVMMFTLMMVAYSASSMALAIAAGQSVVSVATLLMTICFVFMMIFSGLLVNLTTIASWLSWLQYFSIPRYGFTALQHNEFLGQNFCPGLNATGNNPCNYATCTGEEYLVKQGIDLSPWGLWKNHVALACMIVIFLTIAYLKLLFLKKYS
smiles,measurement,setting,value
CC(C)CCCCCCc1ccc(O)cc1,outcome,[1],inactive
same,outcome,[2],inactive
same,outcome,[3],inactive
same,outcome,[4],inactive
same,outcome,[5],inactive
same,outcome,[6],inactive
same,outcome,[7],inactive
same,outcome,[8],inactive
same,outcome,[9],inactive
same,outcome,[10],inactive
same,outcome,[11],inactive
same,outcome,[12],inactive
same,outcome,BCL2L11 (gene 10018),inactive
same,outcome,[13],inactive
same,outcome,[14],inactive
same,outcome,[15],inactive
O=C(O)c1ccccc1,outcome,[1],inactive
same,outcome,[2],inactive
same,outcome,[3],inactive
same,outcome,[4],inactive
same,outcome,[5],inactive
same,outcome,[6],inactive
same,outcome,[7],inactive
same,outcome,[16],inactive
same,outcome,[17],inactive
same,outcome,[8],inactive
same,outcome,[9],inactive
same,outcome,[10],inactive
same,outcome,[11],inactive
same,outcome,[12],inactive
same,outcome,BCL2L11 (gene 10018),inactive
same,outcome,[13],inactive
same,outcome,[14],inactive
same,outcome,[15],inactive
COCCO,outcome,[2],inactive
same,outcome,[3],inactive
same,outcome,[4],inactive
same,outcome,[5],inactive
same,outcome,[6],inactive
same,outcome,[18],inactive
same,outcome,[7],inactive
same,outcome,[16],inactive
same,outcome,[8],inactive
same,outcome,[9],inactive
same,outcome,[10],inactive
same,outcome,[11],inactive
same,outcome,[12],inactive
same,outcome,BCL2L11 (gene 10018),inactive
same,outcome,[13],inactive
same,outcome,[14],inactive
same,outcome,[15],inactive
CCOC(=O)NCCOc1ccc(Oc2ccccc2)cc1,outcome,[2],inactive
same,AC50,[3],84.4 µM (active)
same,outcome,[4],inactive
same,outcome,[5],inactive
same,AC50,[6],71.2 µM (active)
same,outcome,[18],inactive
same,AC50,[7],78 µM (active)
same,outcome,[16],inactive
same,AC50,[8],50 µM (active)
same,outcome,[9],inactive
same,outcome,[10],inactive
same,outcome,[11],inactive
same,AC50,[12],83.5 µM (active)
same,outcome,BCL2L11 (gene 10018),inactive
same,AC50,[13],85.8 µM (active)
same,AC50,[14],82.1 µM (active)
same,outcome,[15],inactive
C[C@]12C[C@H](O)[C@H]3[C@@H](CCC4=CC(=O)CC[C@@]43C)[C@@H]1CC[C@@H]2C(=O)CO,outcome,[1],inactive
same,outcome,[2],inactive
same,AC50,[3],70 µM (active)
same,outcome,[4],inactive
same,outcome,[5],inactive
same,outcome,[6],inactive
same,AC50,[7],50 µM (active)
same,outcome,[16],inactive
same,outcome,[8],inactive
same,outcome,[9],inactive
same,outcome,[10],inactive
same,outcome,[11],inactive
same,outcome,[12],inactive
same,outcome,BCL2L11 (gene 10018),inactive
same,outcome,[13],inactive
same,outcome,[14],inactive
same,outcome,[15],inactive
CSC(=O)c1cccc2nnsc12,outcome,[19],inactive
same,outcome,[2],inactive
same,outcome,[3],inactive
same,outcome,[4],inactive
same,outcome,[5],inactive
same,outcome,[6],inactive
same,outcome,[7],inactive
same,outcome,[16],inactive
same,outcome,[8],inactive
same,outcome,[9],inactive
same,outcome,[10],inactive
same,outcome,[11],inactive
same,outcome,[12],inactive
same,outcome,BCL2L11 (gene 10018),inactive
same,outcome,[13],inactive
same,outcome,[14],inactive
same,outcome,[15],inactive
